Measured values: PubChem BioAssay AID1578 (Sanford-Burnham Center for Chemical Genomics, 2009)
Hit rate of the full screen: of about 290,000 compounds, about 3,000 (1%) were called active. This excerpt belongs to a sample that is enriched for actives. A number with no mark means an inactive call. Rule as the data show it: active = inhibition mostly above about 36% (no sharp cut-off); inactive = mostly below about 34%.

test: inhibition of NOD1-driven NF-kB reporter – cell-based, luminescence, uHTS, primary screen (AID 1578); conditions: NOD1-driven NF-kB luciferase reporter cells, at 4 µM, hits give high values;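 also: HEK-293T reporter cells stimulated with the NOD1 agonist gamma-tri-DAP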

| Structure (SMILES) | inhibition |
| --- | --- |
| CCOC(=O)C(c1ccccc1)C(Nc1ccc(F)cc1)c1ccccn1 (centres undefined) | -2% |
| Nc1ncnc(N(c2ccccc2)C2CCCCC2)c1[N+](=O)[O-] | 44.6% |
| CCCCCCCN1C2=NCCN2c2ccccc21 | 35.9% (active) |
| CC(C)(C)c1ccc(C(=O)n2cnc3ccccc32)cc1 | -13.4% |
| CNC(=S)N/N=C1\C(=O)c2cccc3cccc1c23 | 98.1% (active) |
| CC(C)(C)c1ccc(CN2C3=NCCCN3c3ccccc32)cc1 | 112% (active) |
| COc1ccc(-c2cc(=O)oc3cc(OCC(C)=O)ccc23)cc1 | -12.9% |
| Cc1cc(C)[n+](-c2ccc(C(C)C)cc2)c2[nH]c(=O)[nH]c(=O)c12 | -20.8% |
| C=C1C(=O)O[C@H]2C[C@]3(C)C([C@@H](OC(=O)/C(C)=C/C)[C@H]12)[C@](C)(O)CC[C@H]3O (some centres undefined) | 13.6% |
| CC(C)Cc1ccc(C(C)C(=O)O)cc1 (centres undefined) | -13.2% |
| CCN1C(=O)CSc2ccc(C(=O)NCc3ccco3)cc21 | -21.5% |
| O=C(CNC(=O)c1cccs1)NCCN1CCN(Cc2ccccc2)CC1 | -22.6% |
| COc1cc(/C=N/Nc2snc(SC)c2C#N)cc(OC)c1OC | 68.9% (active) |
| Cc1nc(N2CCN(C(=O)CCC(=O)O)CC2)c2c(C)c(C)sc2n1 | -16.7% |
| N#CC1=C(S)N(c2ccc(F)cc2)C(c2ccco2)NC1=O (centres undefined) | -47.2% |
| Fc1cccc(/C=N/Nc2ccc3ccccc3n2)c1 | 2.4% |
| CC(=O)N[C@@H](C)c1nc2ccccc2n1CCCN1CCN(c2nc(-c3ccc(C)cc3)cs2)CC1 | -3.9% |
| Nc1c(N2CCCCC2)c2ccccc2oc1=O | -15% |
| O=C(Nc1nnc(C2CC2)s1)c1ccc(Cl)c(S(=O)(=O)N2CCc3ccccc3C2)c1 | 59% |
| CC(=O)c1c(O)c2ccccc2n(C(C)C)c1=O | 12% |
| CCOc1ccc(N=Nc2ccc(O)c3ncccc23)cc1 | 25.7% |
| CCC(CC)C(=O)N1c2ccc(F)cc2CCC1C (centres undefined) | 8% |
| O=C(O)c1ccc(-c2nc3scc(-c4ccccc4)c3c(=O)[nH]2)cc1 | -3.4% |
| CCOC(=O)C1=C(CCl)NC(=O)NC1c1ccc2c(c1)OCO2 (centres undefined) | 72.5% (active) |
| O=[N+]([O-])c1ccc(Nc2ccccc2)c2nonc12 | -7.4% |

| Structure (SMILES) | inhibition |
| --- | --- |
| Cc1nn(Cc2ccc(F)cc2)c(C)c1NC(=O)CCCn1nc([N+](=O)[O-])cc1C | -34.8% |
| Cc1c(C(=O)Nc2ccc3c(c2)OCO3)sc2nc(-c3ccccc3)cn12 | -35.7% |
| Cc1ccccc1NC(=O)c1ccc(Nc2c([N+](=O)[O-])cc([N+](=O)[O-])c3ccccc23)cc1 | 76.4% (active) |
| Cc1ccc2c(c1)N(CC(=O)NC1CCCC1)C(=O)CO2 | -27.1% |
| O=C(NCCCCCCNC(=O)OC1CCS(=O)(=O)C1)OC1CCS(=O)(=O)C1 (centres undefined) | 9.3% |
| COc1ccc(C(=O)/C=C/c2ccccc2C(F)(F)F)cc1 | -21.4% |
| COc1ccc(-n2c(Cc3cccn3C)nnc2SCC(=O)Nc2ccccc2OC)cc1 | 55% |
| CCOC(=O)/C(=C\c1ccc(Cl)cc1)c1nc2sc(C)c(C)c2c(=O)[nH]1 | 58.5% |
| O=C(NC1CC1)c1ccc(-c2nc3ccccc3s2)s1 | 70.1% (active) |
| COc1ccc(C(=O)OC(COc2ccccc2)Cn2ccnc2)cc1 (centres undefined) | 2.7% |
| Cc1ccc(NS(=O)(=O)c2ccc3[nH]c(=O)[nH]c3c2)c(C)c1 | -12.1% |
| COC(=O)c1nc(NC(=O)c2cc(OC)c(OC)c(OC)c2)n[nH]1 | 15.5% |
| COc1ccc(-c2oc(NC(=O)CCl)c(C#N)c2-c2ccc(OC)cc2)cc1 | 71.1% (active) |
| CCOC(=O)c1cnn(-c2nc3sc4c(c3c(=O)[nH]2)CCCC4)c1N | 63.7% (active) |
| COc1cccc(NC(=O)c2ccc(NC(=O)C(C)(C)C)cc2)c1 | -63% |
| Cc1cc(C)c(S(=O)(=O)c2ccccc2)c(N2CCOCC2)n1 | -15.6% |
| Cc1cccc(Cc2cnc(N3C(=N)SC(c4ccccc4)C3=O)s2)c1 (centres undefined) | 95.5% (active) |
| CC1CCc2nc(/C(C#N)=C/c3cccnc3)sc2C1 (centres undefined) | -52.3% |
| Cc1nc2ccccc2c(=O)n1N | -11.6% |
| O=C(O)c1c2c(nc3ccccc13)/C(=C/c1ccc(O)cc1)CCC2 | -23.9% |
| COc1ccc(CCNC(=O)c2cc(C)oc2C)cc1 | -16% |
| O=C1N/C(=N/S(=O)(=O)c2ccccc2)S/C1=C/c1cccnc1 | -12.1% |
| CN1CCN(c2nc(-c3ccccc3)cc(C(F)(F)F)n2)CC1 | -26.3% |
| N#CCC(=O)NNC(=S)Nc1ccccc1C(F)(F)F | 42.8% (active) |
| COC(=O)c1c(C(=O)OC)c(-c2ccc(Cl)c(Cl)c2)n2c1CCC2 | -14.5% |

| Structure (SMILES) | inhibition |
| --- | --- |
| COC(=O)c1ccsc1NC(=O)CCc1ccccc1 | -59.2% |
| CC(=O)Nc1nc(-c2cccc3ccccc23)cs1 | -32.8% |
| CCC(=O)Nc1cc2c(C)cc(=O)oc2cc1C | -1.6% |
| C/C(=N\OCc1cccc(C(=O)O)c1)c1ccc(Cl)cc1 | 47.4% (active) |
| CCCn1nc([N+](=O)[O-])c(C(C#N)c2nc3ccccc3s2)c(Cl)c1=O (centres undefined) | 63.6% |
| Cc1ccc(CNC(=O)Cn2cncn2)cc1 | 8.6% |
| O=c1cc(-c2ccc3c(c2)OCO3)oc2ccccc12 | -38.2% |
| O=C(Cn1ncc2c([nH]c3ccccc32)c1=O)Nc1cccnc1 | 55.7% (active) |
| CN(Cc1cccs1)c1nc(-c2cccnc2)nc2ccccc12 | -37.4% |
| CC(C)Cc1nnc(NC(=O)CCC(=O)NC2CCCc3ccccc32)s1 (centres undefined) | -25.2% |
| O=C(O)c1cccc(N/N=C/c2ccc(F)c(F)c2)c1 | -12.4% |
| CC1CCCC(NC(=O)Cc2ccc(Br)cc2)C1C (centres undefined) | -21.4% |
| CC(=O)Nc1ccc(S(=O)(=O)Nc2ccc3c(c2)OCCO3)cc1 | -25% |
| O=C(CCNS(=O)(=O)c1c(Cl)cccc1Cl)OCC(=O)c1ccccc1 | 10.5% |
| COc1cc(Br)c(/C=C/c2ccc3cccc(O)c3n2)cc1OC | 11.8% |
| CN(C)c1nc2ncn(Cc3ccccc3)c2c(=O)[nH]1 | 5.2% |
| N#C/C(=C\c1cn(-c2ccccc2)nc1-c1cccnc1)c1nnc2n1CCCCC2 | -13% |
| O=C(Nc1ccc(Cc2ccncc2)cc1)c1ccc(S(=O)(=O)N2CCOCC2)cc1 | 31.5% |
| COC(=O)c1ccc(CN2C(=O)C(C)N(C(=O)c3c(F)cccc3F)c3ccccc32)cc1 (centres undefined) | -2.1% |
| COc1ccc([N+](=O)[O-])cc1NC(=O)CSc1ccc2ccccc2c1 | 41.3% |
| CN1C(=O)C2(C(C#N)=C(N)N(c3cc(Cl)cc(Cl)c3)C3=C2C(=O)CC(C)(C)C3)c2ccccc21 (centres undefined) | -0.6% |
| CC(=O)c1csc(Nc2ccccc2Cl)n1 | -3% |
| CCOc1cccc(/C=N/NC(=S)Nc2ccccc2[N+](=O)[O-])c1O | 34.3% |
| O=C(NCC1CCCO1)c1ccc(S(=O)(=O)N2CCC(c3nc4ccc(Cl)cc4[nH]3)CC2)cc1 (centres undefined) | -25.9% |
| CC(CN1CCOCC1)OC(=O)c1ccc(Br)cc1 (centres undefined) | -14.8% |

| Structure (SMILES) | inhibition |
| --- | --- |
| O=C(CCl)Nc1cccc(-c2cnc3ccccc3n2)c1 | 104% (active) |
| Cc1cc(C)nc(Nc2cccc(Cl)c2)n1 | -14.1% |
| COc1cc(/C=N/NC(=O)c2ccncc2)ccc1OC(=O)c1ccco1 | 29.2% |
| Cc1cc(OCC(=O)N(C(C)C)C(C)C)ccc1Cl | -6.4% |
| Brc1cccc(CN2CCCCCC2)c1 | -23% |
| Cc1cccc(C(=O)NC(=O)Nc2c(C)cc(C)nc2C)c1 | -46.9% |
| O=C(Nc1ccccc1)Nc1ncc([N+](=O)[O-])s1 | -0.5% |
| CN(C1=C(NC(=O)c2ccccc2)C(=O)c2ccccc2C1=O)C1CCS(=O)(=O)C1 (centres undefined) | -26.1% |
| O=C(O)CCCCCCC1C(=O)NC(=O)N1CCC(O)C1CCCCC1 (centres undefined) | 75.2% (active) |
| O=C(Cc1ccccc1F)OCN1C(=O)c2ccccc2C1=O | -15.6% |
| Clc1cccc(-c2nn3c(-c4ccncc4)nnc3s2)c1 | -14% |
| NC(N)=NC(=S)Nc1ccc(Cl)cc1 | -15.3% |
| Cc1cc(NC(=O)CN(C)C)c([N+](=O)[O-])cc1C | -1.4% |
| COc1ccc(CCNC(=O)C2CCN(S(=O)(=O)c3ccc(OC)cc3)CC2)cc1 | 17.9% |
| CCOC(=O)c1c(NC(=O)CSc2nnc(C)c(=O)[nH]2)sc(C)c1-c1ccc(C)cc1 | 43.1% (active) |
| COc1ccc(N(Cc2ccccc2)C(=O)CSc2nnc(Cn3nnc4ccccc43)o2)cc1 | -12.4% |
| CCOc1ccc(C(=O)NC(=S)N(Cc2ccccc2)Cc2ccccc2)cc1 | 51.4% |
| O=C(c1cccc(F)c1)N1C2C=CC(C2)C1(C(F)(F)F)C(F)(F)F (centres undefined) | 23% |
| COc1ccc2c(c1)C=C(CN1CCC(CO)(CCc3ccccc3)CC1)CO2 | -10% |
| CCOC(=O)C1=C(C)NC(=O)NC1c1c(OC)ccc2ccccc12 (centres undefined) | -31.2% |
| COc1ccc2cc(CO)c(Cl)nc2c1 | -28.1% |
| Cc1ccc(C(=O)CSc2ncnc3sc4c(c23)CCCC4)cc1 | 31% |
| Cc1nnc(Nc2ccc(Cl)cc2)n(N)c1=O | -7% |
| CCCCC(=O)Nc1cc(NC(=O)CC)ccc1Cl | -13.8% |
